Screening data (PubChem BioAssay)
A3A deaminase: APOBEC3A ssDNA deaminase inhibitors, primary screen, selectivity assay for APOBEC3G inhibitor project, biochemical, FAM/TAMRA oligo cleavage fluorescence | inhibition, % at 20 µM | hit rate 0.41% among 330,000 | recombinant A3A, FAM/TAMRA ssDNA deamination fluorescence | DNA dC->dU-editing enzyme APOBEC-3A (Homo sapiens), P31941 | AID 493011, 2011;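 active means at least 40% inhibition at 20 µM here, with at most 30% in a related deaminase screen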;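 further: plate controls were A3A with DMSO for no effect and wells lacking A3A enzyme for full effect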
A3G deaminase: APOBEC3G DNA deaminase inhibitors, primary screen, biochemical, fluorescence, single-stranded DNA substrate, uHTS; hit rate 0.28% among 330,000; inhibition, % at 20 µM; recombinant A3G, ssDNA deamination FAM/TAMRA fluorescence; DNA dC->dU-editing enzyme APOBEC-3G (Homo sapiens), Q9HC16;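 active means inhibition of at least 40% at 20 µM, with no more than 30% in the related APOBEC3A deaminase screen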;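 further: plate controls were DMSO wells with A3G for no effect and wells lacking A3G enzyme for full effect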
Target sequence (Q9HC16 whole entry, looked up): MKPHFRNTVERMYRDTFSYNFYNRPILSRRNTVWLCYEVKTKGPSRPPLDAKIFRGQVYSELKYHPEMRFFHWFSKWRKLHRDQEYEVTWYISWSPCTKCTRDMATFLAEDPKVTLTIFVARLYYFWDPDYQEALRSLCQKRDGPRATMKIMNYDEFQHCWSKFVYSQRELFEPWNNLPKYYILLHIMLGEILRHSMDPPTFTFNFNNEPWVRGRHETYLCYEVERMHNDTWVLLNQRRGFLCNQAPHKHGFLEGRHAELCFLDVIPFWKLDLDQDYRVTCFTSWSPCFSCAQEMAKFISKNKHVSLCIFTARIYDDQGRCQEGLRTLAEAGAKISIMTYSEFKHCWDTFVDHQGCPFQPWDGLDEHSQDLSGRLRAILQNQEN
VLA-4 inh: inhibition in human VLA-4 binding assay, primary screen, VLA-4 allosteric modulator project, MLPCN library, flow cytometry, VLA-4 expressing cells; Integrin alpha-4 (Homo sapiens), P13612; ligand binding flow cytometry; inhibition, % (about 7 µM as worked out from the volumes in the protocol); hit rate 0.2% among 330,000; AID 2557, 2010; in the data active means inhibition above about 50%
GRK2 aptamer HTS: compounds blocking aptamer binding on GRK2 – biochemical, human GRK2, bead flow cytometry, HTS, primary screen | Beta-adrenergic receptor kinase 1 (Homo sapiens), P25098 | inhibition of aptamer binding, % at 10 µM | FAM-aptamer displacement from GRK2 | hit rate 0.59% among 330,000;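 active means inhibition of aptamer binding above 40%, roughly 3 SD of noise, on plates passing a quality check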;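 further: median bead fluorescence of bound FAM aptamer so fluorescent compounds give negative values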
A3G conf: APOBEC3G deaminase inhibitor retest, confirmation, biochemical, fluorescence, single-stranded DNA substrate, single concentration; inhibition, % at 20 µM; hit rate 72% among 890; recombinant A3G ssDNA deaminase, UDG/FAM-TAMRA fluorescence; shares compounds with A3G deaminase;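 active means inhibition reaching a set limit in any replicate at 20 µM, the limit being 80% of the first screen's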
UDG A3G counter: E. coli UDG inhibitors, confirmation, counter-screen for APOBEC3G inhibitor project, biochemical, single concentration, fluorescence, FAM/TAMRA oligo. shares compounds with A3G deaminase. 710 tested, under 10 active. inhibition, % at 20 µM. UDG counterscreen;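 active means compounds giving 40% or more inhibition at 20 µM in any one of the three replicates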;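 further: plate controls were DMSO wells with UDG and oligo for no effect and DMSO wells lacking both for full effect; inhibitors lower the FAM signal released by uracil excision and alkaline cleavage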
Target sequence (P12295 whole entry, looked up): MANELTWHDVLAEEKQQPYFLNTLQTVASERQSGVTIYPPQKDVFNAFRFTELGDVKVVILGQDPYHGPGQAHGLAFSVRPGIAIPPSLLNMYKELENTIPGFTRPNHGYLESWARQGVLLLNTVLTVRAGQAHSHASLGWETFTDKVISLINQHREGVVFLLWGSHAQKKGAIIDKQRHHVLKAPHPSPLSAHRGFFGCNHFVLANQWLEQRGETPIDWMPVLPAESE
* hit, by the source's call; · = not tested or not shown. Most compounds without a hit are left out; they make up all but 1.4% or so of the library.

SMILES	A3A deaminase	A3G deaminase	VLA-4 inh	GRK2 aptamer HTS	A3G conf	UDG A3G counter
O=S(=O)(Nc1ccc(S(=O)(=O)Nc2ncccn2)cc1)c1ccccc1	-3	-6	-1	0	·	·
CCCCn1c(N)c(N(CC(C)C)C(=O)c2cc(-c3ccc(OC)c(OC)c3)nc3ccccc23)c(=O)[nH]c1=O	27	-1	-4	14	·	·
O=C1CC(c2ccc(Cl)cc2)SC(N(c2ccccc2)c2ccccc2)=N1 (stereo not drawn)	-2	-8	10	4	·	·
CC(C)Cn1c(-c2cccc(S(=O)(=O)N3CCOCC3)c2)n[nH]c1=S	-1	44*	16	0	69*	1
S=c1[nH]nc(-c2ccncc2)n1/N=C/c1ccccc1	-3	55*	-1	4	71*	1
Cc1ccc(CSc2nc(N)cc(=O)[nH]2)cc1	-5	-6	-12	0	·	·
CC1CCN(S(=O)(=O)c2ccc(NC(=O)Cc3ccccc3)cc2)CC1	0	0	0	0	·	·
O=C(CCC(=O)OCC(=O)c1ccc(Cl)cc1Cl)Nc1cccc2cccnc12	-2	54*	0	0	-4	-1
Cc1ccc(OCCC(=O)Nc2ccc(F)c(Cl)c2)cc1	-1	-5	27	1	·	·
CN(CC(=O)Nc1cccc(F)c1)C(=O)CN1c2cccc3cccc(c23)S1(=O)=O	19	18	11	0	·	·
C=C(C)c1cccc(C(C)(C)NC(=O)N2CCN(C)CC2)c1	-6	-1	4	0	·	·
O=C(c1ccc(F)cc1)C1CCN(C(=O)c2ccncc2)CC1	-2	-3	4	1	·	·
NC(=O)c1c(NC(=O)C2CCCO2)sc2c1CCCC2 (stereo not drawn)	5	40*	14	3	26	·
S=c1[nH]nc(-c2ccncc2)n1/N=C/C=C/c1ccco1	11	57*	-9	4	74*	2
C=CCCC(=O)N1CCC(n2nccc2NC(=O)CCCc2ccccc2)CC1	3	0	5	2	·	·
Cc1cc(NC(=O)Nc2ccccc2)n(C(C)(C)C)n1	6	61*	-1	2	0	·
O=C1C=CC(=O)C(C2=C3C(=O)N(CCc4ccccc4)CC(=O)N3CCC2)=C1	3	90*	15	0	93*	3
COc1cc(/C=N/n2c(-c3n[nH]c4c3CCC4)n[nH]c2=S)ccc1O	-2	47*	8	3	58*	2
NNC(=O)c1ccc(COc2ccc3ccccc3c2)o1	-5	-7	-11	0	·	·
CCCC(C)c1nnc(NC(=O)C2CC(=O)N(CCc3ccc(F)cc3)C2)s1 (stereo not drawn)	2	45*	8	0	22*	3
CCN(CC)CCNc1nc2c(c(=O)[nH]c(=O)n2C)n1CC(O)COc1ccc(Cl)cc1Cl (stereo not drawn)	4	-2	16	0	·	·
O=C(CCS(=O)(=O)c1ccc(F)cc1)Nc1nc(-c2ccncc2)cs1	4	61*	23	4	53*	·
CCOC(=O)Cc1csc(-n2sc3ccccc3c2=O)n1	0	81*	2	0	84*	3
CCCn1ncc([C@@H]2C[C@H]3CN(Cc4cccc(Cl)c4)C(=O)[C@]34CCCN24)c1C	3	0	-2	7	·	·
CCOc1ccc(C(=S)NC2CCCCC2)cc1OCC	-1	56*	16	0	49*	-1
SMILES	A3A deaminase	A3G deaminase	VLA-4 inh	GRK2 aptamer HTS	A3G conf	UDG A3G counter
O=C(NC1CC1)C(=O)c1c[nH]c2ccccc12	-4	5	-2	2	·	·
Cn1c(-c2sc3ccccc3c2Cl)n[nH]c1=S	-3	41*	11	1	63*	-2
CCN(CC)c1ccc(NC(=O)c2ccccc2)cc1S(=O)(=O)Nc1ccccc1OC	4	50*	22	1	48*	1
Cc1nn(C)c(C)c1C(C)NC(=O)c1cc(COc2ccc(F)c(F)c2)on1 (stereo not drawn)	-4	-5	-3	3	·	·
COCCCN(CCCN)Cc1ccco1	-2	71*	-8	0	20	4
CCN(CC)c1ccc(NC(=O)c2cccc(C)c2)cc1S(=O)(=O)Nc1ccccc1OC	4	49*	9	2	54*	3
OCc1ccccc1CNCc1ccccc1	0	-3	-1	1	·	·
CCN(CC)c1ccc2nc3ccc(N)cc3[n+](-c3ccccc3)c2c1	17	11	·	·	·	·
CC1=C(SCCC#N)S/C(=C2\SC(C)=C(SCCC#N)S2)S1	3	69*	23	3	47*	-3
O=C(CSc1ccc(F)cc1)Nc1ccc(C2SCCS2)cc1	-3	-4	6	0	·	·
COc1cc2cc3c(N)c(C(=O)Nc4sc(C)c(C)c4C#N)sc3nc2cc1OC	19	48*	-23	0	27*	4
COC(=O)Cc1sc(-c2ccccn2)nc1-c1ccccc1	2	49*	4	0	41*	2
CCn1c(-c2ccc([N+](=O)[O-])cc2)n[nH]c1=S	-2	46*	23	0	73*	4
CC(C)(C)c1cc(C(=O)CCN2CCOCC2)cc(C(C)(C)C)c1O	0	-5	3	0	·	·
CCOCCn1c(N2CCN(c3ccccc3)CC2)nc2c1c(=O)n(C)c(=O)n2C	-3	-7	5	2	·	·
CCn1c(-c2cccc(Br)c2)n[nH]c1=S	1	47*	2	2	63*	3
O=C(CN1CCOCC1)Nc1ccc(NC(=O)c2ccccc2F)cc1	-2	-13	0	3	·	·
CN(CC(=O)Nc1ccc(Cl)c(Cl)c1)C1CCCCC1	-6	-13	0	1	·	·
CC(=O)/C(=N/Nc1cccc(C)c1)N1CCOCC1	-3	45*	30	1	3	-3
CC(/C=N/n1c(-c2ccncc2)n[nH]c1=S)=C\c1ccco1	-1	66*	7	3	90*	5
O=C(O)c1cccc(N2CCCC2=O)c1	0	-6	7	0	·	·
CCC(=O)n1nc(-c2ccc(Cl)cc2)nc1N	-1	46*	2	1	-9	-4
CCOC(=O)N1CCN(CC(O)COc2c(OC)cccc2OC)CC1 (stereo not drawn)	-3	-2	12	0	·	·
COc1ccc(-n2c(SCC(N)=O)nnc2-c2ccc(NS(=O)(=O)c3ccc(C)cc3)cc2)cc1	-2	-9	3	1	·	·
